PubChem BioAssay (Tox21)
Results filed as inconclusive are left out. Where a call stands in place of a potency, no number is given. Activity calls are given as the source filed them. Unless noted, calls come from the whole dose curve.

Experiment: qHTS assay to identify small molecule antagonists of the vitamin D receptor (VDR) signaling pathway - cell viability counter screen (AID 743225; active = well fitted cell-killing curve with a large enough effect in the repeat runs; note: nearly all actives have a fitted effect of over 50% in size; note: potency is the fitted concentration of half-maximal effect)
Details: VDR-bla HEK293T viability, CellTiter-Glo luminescence, 16 h; series mostly up to 61 µM
In short: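 VDR-bla HEK 293T cells, 4 h pre-incubation at 37C, then compound plus 1-alpha,25-dihydroxyvitamin D3 (3 nM final) for 16 h. After the beta-lactamase FRET read, CellTiter-Glo was added to the same wells; luminescence after 30 min at room temperature.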

SMILES | Potency
CCOc1nc(F)cc2nc(S(=O)(=O)Nc3c(Cl)cccc3Cl)nn12 | inactive
CC(c1ccc(O)cc1)(c1ccc(O)cc1)c1ccc(O)cc1 | inactive
C[C@]12CC[C@H]3[C@@H](CCC4=CC(=O)CC[C@@H]43)[C@@H]1CC[C@@H]2OC(=O)CCC1CCCCC1 | inactive
CN1[C@@H]2CC[C@H]1CC(OC(=O)c1cc(Cl)cc(Cl)c1)C2 (stereo not given in full) | inactive
CCOP(=S)(OCC)SCSCC | inactive
Cc1c(F)c(F)c(COC(=O)C2C(/C=C(\Cl)C(F)(F)F)C2(C)C)c(F)c1F (stereo not given) | inactive
CC[C@H]1C[C@H]2[C@@H]3CCC4=CC(=O)CC[C@@H]4[C@H]3CC[C@]2(C)[C@H]1O | inactive
O=[Se]=O | inactive
COC(=O)C(C)N(C(=O)Cc1ccccc1)c1c(C)cccc1C (stereo not given) | inactive
ClCc1cccc(Cl)c1 | inactive
CCOP(=S)(Oc1ccc([N+](=O)[O-])cc1)c1ccccc1 (stereo not given) | inactive
CCCCC(O)(Cn1cncn1)c1ccc(Cl)cc1Cl (stereo not given) | 54.9 µM (active)
c1ccc(C2CC2)c(OCC2=NCCN2)c1 | inactive
ClP(Cl)(Cl)(Cl)Cl | inactive
CN1C[C@H](CNC(=O)OCc2ccccc2)C[C@@H]2c3cccc4c3c(cn4C)C[C@H]21 | inactive
C=CCN1CC[C@]23c4c5ccc(O)c4O[C@H]2C(=O)CC[C@@]3(O)[C@H]1C5 | inactive
Cn1sc(Cl)cc1=O | inactive
CCO[C@H]1O[C@@H]2OC3(C)CC[C@H]4[C@H](C)CC[C@@H]([C@H]1C)[C@@]24OO3 | inactive
C[N+](C)(C)CCCl | inactive
Nc1ccc([N+](=O)[O-])cc1[N+](=O)[O-] | inactive

Experiment: qHTS assay to identify small molecule agonists of the NFkB signaling pathway (AID 1159509; active = well fitted curve in the direction sought with a large enough effect in the signal ratio in the repeat runs, not every such curve was filed as active; the % refers to the signal ratio)
Details: NFkB-bla ME-180 cells, beta-lactamase FRET ratio, 5 h; series mostly up to 61 µM
In short: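 ME-180 NFkB-bla, 2,000 cells/well, overnight plating; cpd pinned in DMSO, 5 h 37 C; B/G FRET substrate 1.5 h RT; ex 405, em 460/530 nm.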

SMILES | outcome
CCCCCCCCOC(=O)c1ccc(C(=O)OCCCCCCCC)c(C(=O)OCCCCCCCC)c1 | inactive
N#Cc1ccc(Cl)cc1 | inactive
CO/C=C(/C(=O)OC)c1ccccc1COc1cccc(C(F)(F)F)n1 | inactive
CCOc1nc(F)cc2nc(S(=O)(=O)Nc3c(Cl)cccc3Cl)nn12 | inactive
CC(c1ccc(O)cc1)(c1ccc(O)cc1)c1ccc(O)cc1 | inactive
C[C@]12CC[C@H]3[C@@H](CCC4=CC(=O)CC[C@@H]43)[C@@H]1CC[C@@H]2OC(=O)CCC1CCCCC1 | inactive
CN1[C@@H]2CC[C@H]1CC(OC(=O)c1cc(Cl)cc(Cl)c1)C2 (stereo not given in full) | inactive
COc1cc(Cl)c(OC)cc1Cl | inactive
CCOP(=S)(OCC)SCSCC | inactive
Cc1c(F)c(F)c(COC(=O)C2C(/C=C(\Cl)C(F)(F)F)C2(C)C)c(F)c1F (stereo not given) | inactive
CC[C@H]1C[C@H]2[C@@H]3CCC4=CC(=O)CC[C@@H]4[C@H]3CC[C@]2(C)[C@H]1O | inactive
COC(=O)c1cncn1C(C)c1ccccc1 (stereo not given) | inactive
COc1ccc(-c2ccccc2)cc1NNC(=O)OC(C)C | inactive
O=[Se]=O | inactive
CCc1ccc(C(=O)NN(C(=O)c2cc(C)cc(C)c2)C(C)(C)C)cc1 | inactive
COC(=O)C(C)N(C(=O)Cc1ccccc1)c1c(C)cccc1C (stereo not given) | inactive
CC(C)O.CC(C)O.OCCN(CCO)CCO.OCCN(CCO)CCO.[Ti] | inactive
Cc1ccccc1C(=O)Nc1cccc(OC(C)C)c1 | inactive

SMILES | outcome
ClCc1cccc(Cl)c1 | inactive
N#CCC#N | inactive
CCOS(C)(=O)=O | inactive
CCOP(=S)(Oc1ccc([N+](=O)[O-])cc1)c1ccccc1 (stereo not given) | inactive
CCCCC(O)(Cn1cncn1)c1ccc(Cl)cc1Cl (stereo not given) | inactive
c1ccc(C2CC2)c(OCC2=NCCN2)c1 | inactive
ClP(Cl)(Cl)(Cl)Cl | inactive
O=C(CBr)OCc1ccccc1 | inactive
CN1C[C@H](CNC(=O)OCc2ccccc2)C[C@@H]2c3cccc4c3c(cn4C)C[C@H]21 | inactive
C=CCN1CC[C@]23c4c5ccc(O)c4O[C@H]2C(=O)CC[C@@]3(O)[C@H]1C5 | inactive
Cn1sc(Cl)cc1=O | inactive
O=C(NC(=O)c1c(F)cccc1F)Nc1cc(Cl)c(Oc2ncc(C(F)(F)F)cc2Cl)c(Cl)c1 | inactive
CCCCc1c(C)nc(NCC)nc1OS(=O)(=O)N(C)C | inactive
CCO[C@H]1O[C@@H]2OC3(C)CC[C@H]4[C@H](C)CC[C@@H]([C@H]1C)[C@@]24OO3 | inactive
NC(=O)CI | inactive
C[N+](C)(C)CCCl | inactive
Nc1ccc([N+](=O)[O-])cc1[N+](=O)[O-] | inactive

Experiment: qHTS assay to identify small molecule agonists of the NFkB signaling pathway - cell viability counter screen (AID 1159515); note: nearly all actives have a fitted effect of over 55% in size
Details: NFkB-bla ME-180 viability, CellTiter-Glo luminescence, 5 h; series mostly up to 61 µM
In short: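 Using the same wells as the NFkB reporter read, ME-180 NFkB-bla cells given compounds for 5 hr were assessed for viability via CellTiter-Glo, with luminescence taken after a 30 min room-temperature incubation.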

SMILES | Potency
CCCCCCCCOC(=O)c1ccc(C(=O)OCCCCCCCC)c(C(=O)OCCCCCCCC)c1 | inactive
N#Cc1ccc(Cl)cc1 | inactive
CO/C=C(/C(=O)OC)c1ccccc1COc1cccc(C(F)(F)F)n1 | inactive
CCOc1nc(F)cc2nc(S(=O)(=O)Nc3c(Cl)cccc3Cl)nn12 | inactive
CC(c1ccc(O)cc1)(c1ccc(O)cc1)c1ccc(O)cc1 | inactive
C[C@]12CC[C@H]3[C@@H](CCC4=CC(=O)CC[C@@H]43)[C@@H]1CC[C@@H]2OC(=O)CCC1CCCCC1 | inactive
CN1[C@@H]2CC[C@H]1CC(OC(=O)c1cc(Cl)cc(Cl)c1)C2 (stereo not given in full) | inactive
COc1cc(Cl)c(OC)cc1Cl | inactive
CCOP(=S)(OCC)SCSCC | inactive
Cc1c(F)c(F)c(COC(=O)C2C(/C=C(\Cl)C(F)(F)F)C2(C)C)c(F)c1F (stereo not given) | inactive
CC[C@H]1C[C@H]2[C@@H]3CCC4=CC(=O)CC[C@@H]4[C@H]3CC[C@]2(C)[C@H]1O | inactive
COC(=O)c1cncn1C(C)c1ccccc1 (stereo not given) | inactive
COc1ccc(-c2ccccc2)cc1NNC(=O)OC(C)C | inactive
O=[Se]=O | inactive
CCc1ccc(C(=O)NN(C(=O)c2cc(C)cc(C)c2)C(C)(C)C)cc1 | inactive
COC(=O)C(C)N(C(=O)Cc1ccccc1)c1c(C)cccc1C (stereo not given) | inactive
CC(C)O.CC(C)O.OCCN(CCO)CCO.OCCN(CCO)CCO.[Ti] | inactive
Cc1ccccc1C(=O)Nc1cccc(OC(C)C)c1 | inactive

SMILES | Potency
ClCc1cccc(Cl)c1 | inactive
N#CCC#N | inactive
CCOS(C)(=O)=O | inactive
CCOP(=S)(Oc1ccc([N+](=O)[O-])cc1)c1ccccc1 (stereo not given) | inactive
CCCCC(O)(Cn1cncn1)c1ccc(Cl)cc1Cl (stereo not given) | inactive
c1ccc(C2CC2)c(OCC2=NCCN2)c1 | inactive
ClP(Cl)(Cl)(Cl)Cl | inactive
O=C(CBr)OCc1ccccc1 | inactive
CN1C[C@H](CNC(=O)OCc2ccccc2)C[C@@H]2c3cccc4c3c(cn4C)C[C@H]21 | inactive
C=CCN1CC[C@]23c4c5ccc(O)c4O[C@H]2C(=O)CC[C@@]3(O)[C@H]1C5 | inactive
Cn1sc(Cl)cc1=O | inactive
O=C(NC(=O)c1c(F)cccc1F)Nc1cc(Cl)c(Oc2ncc(C(F)(F)F)cc2Cl)c(Cl)c1 | inactive
CCCCc1c(C)nc(NCC)nc1OS(=O)(=O)N(C)C | inactive
CCO[C@H]1O[C@@H]2OC3(C)CC[C@H]4[C@H](C)CC[C@@H]([C@H]1C)[C@@]24OO3 | inactive
NC(=O)CI | inactive
C[N+](C)(C)CCCl | inactive
Nc1ccc([N+](=O)[O-])cc1[N+](=O)[O-] | inactive
